CYP2C9 activ: human CYP2C9 activators, primary screen, biochemical, luminescence; recombinant CYP2C9, luciferin-H conversion; active compounds read high; factor 1 = untreated enzyme, 0 = blocked; actives 1.4% (n = 96,000); Cytochrome P450 2C9 (Homo sapiens), P11712; activation factor at 5 µM;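 active = activation factor of 2 or more for CYP2C9 at a 5 µM dose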;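 note: 0 = sulfaphenazole-blocked wells and 1 = vehicle-only wells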
Target sequence (P11712 whole entry, looked up): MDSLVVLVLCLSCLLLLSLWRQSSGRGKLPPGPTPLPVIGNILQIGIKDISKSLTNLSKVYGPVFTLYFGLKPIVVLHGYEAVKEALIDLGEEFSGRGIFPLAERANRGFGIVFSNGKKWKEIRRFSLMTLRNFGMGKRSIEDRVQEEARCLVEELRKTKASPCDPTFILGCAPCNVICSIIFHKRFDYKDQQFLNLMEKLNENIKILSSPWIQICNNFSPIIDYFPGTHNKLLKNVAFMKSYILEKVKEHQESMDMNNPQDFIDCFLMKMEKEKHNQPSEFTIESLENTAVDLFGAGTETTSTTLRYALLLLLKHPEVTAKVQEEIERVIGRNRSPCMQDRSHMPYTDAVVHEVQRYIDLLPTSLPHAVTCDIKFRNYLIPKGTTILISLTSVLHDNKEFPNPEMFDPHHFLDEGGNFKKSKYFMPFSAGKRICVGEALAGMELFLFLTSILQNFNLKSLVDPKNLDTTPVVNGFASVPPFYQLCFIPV
CYP2C9 inhib: blockers of cytochrome P450 2C9 activity – biochemical, luminescence, ADME assay, primary screen. AID 777, 2007. inhibition, % at 5 µM. P11712. actives 20% (n = 96,000). CYP2C9 Supersomes, luciferin-H conversion;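 active = blocking of liver enzyme CYP2C9 beyond about 50% at 5 µM, limit read from the data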
D1 mod: D1 CRE-luciferase signal change, two-sided – cell-based, HEK293 D1, dopamine EC30, D1 allosteric modulator project, primary screen | D(1A) dopamine receptor (Homo sapiens), P21728 | dopamine EC30 potentiation; actives deviate in either direction | B-score at 10 µM | actives 5.9% (n = 58,000);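 active = luminescence count or its row- and column-corrected plate score outside the 99.7% band of the plate's sample wells, on either side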
CYP2C19 inh: blockers of cytochrome P450 2C19 activity – biochemical, luminescence, ADME assay, primary screen | P33261 | CYP2C19 Supersomes, luciferin-H EGE luminescence, 30 min | actives 21% (n = 96,000) | inhibition, % at 5 µM;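 active = CYP2C19 inhibition above a set limit at 5 µM in the primary screen, cut at about 50% in these data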;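 note: plate controls were negative control wells for no effect and 2.5 mM tranylcypromine positive control for full effect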
hDAT+cocaine: changed hDAT dopamine uptake under cocaine IC80, either direction, primary screen, cocaine antagonist project, cell-based, LLC-PK1 hDAT, [14C]-dopamine uptake, MLSMR; AID 449768, 2010; actives 1.3% (n = 110,000); LLC-PK1 hDAT cells, [14C]-dopamine uptake with cocaine IC80; actives deviate in either direction; B-score at 10 µM;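 active = Z score or B-score, a plate-position-corrected score, falls beyond the plate's 99.7% confidence bounds, in either direction; inactive = both scores lie inside the 99.7% bounds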;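 note: scored against the spread of the other compound wells on the same plate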
CYP2C19 activ: human CYP2C19 activators, primary screen, biochemical, luminescence; recombinant CYP2C19, luciferin-H EGE luminescence; active compounds read high; 0 = fully inhibited enzyme, 1 = untreated enzyme; activation factor at 5 µM; 96,000 tested, under 10 active;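 active = activation factor of at least 2 at 5 µM in the primary screen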;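 note: 0 = wells with 2.5 mM tranylcypromine and 1 = vehicle-only wells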
The depositor's hits bear a star; . = no result given. Shown are actives, neighbours in structure and some others; about 28% of the full set was active somewhere.

SMILES	CYP2C9 activ	CYP2C9 inhib	D1 mod	CYP2C19 inh	hDAT+cocaine	CYP2C19 activ
CC(C)(Oc1ccc(Cl)cc1)C(=O)Nc1ccncc1	0	97.1*	.	99.9*	-0.0358	0
CCOC(=O)C1CCN(C(=O)CC(NS(=O)(=O)c2ccc(OC)cc2)C(C)C)CC1 (stereo not drawn)	1	1.1	-0.105	2.3	0.0107	1
CC(=O)Nc1cccc(NC(=O)c2sc3ncn(CC(=O)N4CCCCC4)c(=O)c3c2C)c1	0.2	79.5*	-0.394	79.0*	0.341	0.2
COc1cc(C)nc(N2CCCC(C(=O)Nc3cccc(Cl)c3Cl)C2)n1 (stereo not drawn)	0.7	31.8	0.192	15.2	-0.422	0.8
Cc1ccc(NCCC(=O)c2ccc(Cl)cc2)cc1	0.7	27.8	.	83.1*	-0.281	0.2
CCc1ccc(C(=O)Nc2cc3c(cc2Cl)OCCCO3)cc1	2.2*	-117.4	.	7.2	0.247	0.9
CC1CC(C)CN(c2nc3c(c(=O)[nH]c(=O)n3C)n2CCSc2nc3ccccc3o2)C1 (stereo not drawn)	.	.	0.0153	.	.	.
Cc1cccc(NC(=O)C2(c3ccccc3)CC2(Cl)Cl)c1 (stereo not drawn)	0.5	52.3*	.	60.9*	.	0.4
COc1c(C)cccc1C(=O)Nc1ccc(CN2CCOCC2)cc1	1.1	-12.8	-1.43	32.8	0.307	0.7
Cn1c(NC(=O)c2cc(-c3ccc4c(c3)OCO4)nc3ccccc23)cc(=O)n(C)c1=O	0.3	73.1*	1.53	29.7	.	0.7
CCCOC(=O)c1ccc(NC(=O)c2cn(CC)c3nc(C)ccc3c2=O)cc1	0.9	11.2	.	-2.7	.	1
COc1ccccc1-c1nnc(NC(=O)c2ccc(S(=O)(=O)N(C)Cc3ccccc3)cc2)o1	.	.	-0.508	.	-8.6*	.
Fc1ccc(-c2nnc3ccc(N4CCc5ccccc5C4)nn23)cc1	0.1	86.2*	0.635	56.6*	0.521	0.4
O=C(c1ccccc1)N1CCCOC1c1ccccc1 (stereo not drawn)	1.1	-14.6	-0.0945	-7.3	-0.62	1.1
Cc1ccccc1CSCCNC(=O)CN(c1ccc2c(c1)OCO2)S(C)(=O)=O	0.4	56.2*	-0.822	63.6*	-0.809	0.4
Cc1nc(N)sc1N=Nc1ccc(F)cc1	1	-4.5	.	-4.3	-0.274	1
CNCc1ccccc1Sc1ccc(OC)cc1	0.9	9.8	.	65.3*	.	0.3
Cc1cc(-c2ccccc2)[nH]c(=O)c1S(=O)(=O)c1ccccc1	1.1	-7.3	.	-3.9	0.324	1
CCOC(=O)c1cnn(-c2ccccc2)c1-n1cccc1C(=O)C(=O)Nc1ccccc1C(F)(F)F	0.3	65.4*	.	53.9*	-0.565	0.5
CS(=O)(=O)N(CC(=O)N1CCCCCC1)c1ccc(Br)cc1	0.6	36.7	0.00209	76.8*	-0.968	0.2
Cc1ccc(CNC(=O)CCS(=O)(=O)c2cc(Br)cc3c2N(C(=O)C2CC2)CC3)o1	0.1	88.6*	1.04	48.0	-0.25	0.5
CCc1nc(SCC(=O)NCCc2ccccc2)c2oc3ccccc3c2n1	0.3	67.8*	.	57.3*	1.09	0.4
CC(C)(C)c1ccc(OCC(=O)NCc2ccco2)cc1	0.7	31.0	-1.87	15.0	-0.975	0.8
Cn1c(SCc2cccc3ccccc23)nnc1-c1ccco1	1.4	-40.0	0.128	83.2*	2.73*	0.2
CC(Oc1ccc(Cl)cc1Cl)C(=O)Nc1cccnc1 (stereo not drawn)	.	.	.	.	0.827	.
SMILES	CYP2C9 activ	CYP2C9 inhib	D1 mod	CYP2C19 inh	hDAT+cocaine	CYP2C19 activ
CCC(C)c1ccc(OCCCCN2CCOCC2)cc1 (stereo not drawn)	1	-2.1	.	56.7*	0.209	0.4
CCn1cc(C2=NOC(C(=O)Nc3cc(OC)c(Cl)cc3OC)C2)c(C)n1 (stereo not drawn)	1.1	-12.5	0.918	29.5	0.645	0.7
CCn1c(SCC(=O)Nc2ccc(OCc3ccccc3)cc2)nnc1-c1ccco1	0.7	28.3	1.36	6.9	0.0213	0.9
COc1ccc(-c2ccc(=O)n(CC(=O)Nc3nnc(C(C)C)s3)n2)cc1OC	0.7	29.9	.	2.0	-0.179	1
CCCC(=O)NCCSC	1.1	-5.2	-1.16	-4.9	-0.755	1
COc1ccc(Cl)cc1N(CC(=O)Nc1ccc2c(c1)OCO2)S(C)(=O)=O	0.1	85.9*	-0.231	94.9*	0.0349	0.1
Cc1ccc(S(=O)(=O)N/N=C\c2ccc3c(c2)OCO3)cc1	0.3	74.8*	.	58.8*	-0.69	0.4
COc1ccc(OC)c(S(=O)(=O)Nc2cc(Cl)cc(Cl)c2)c1	.	.	.	.	-0.0229	.
COc1cccc(C(=O)CN2C(=O)C(C)(C)Oc3ccc(C(=O)N4CCCCCC4)cc32)c1	0.3	66.9*	-0.356	17.8	0.508	0.8
Cc1ccc(-c2nn(C)c(=O)c3ccccc23)cc1S(=O)(=O)N1CCCC1	0.4	62.9*	0.477	51.2*	0.175	0.5
COC(=O)c1ccc(N/C=C/C(=O)c2ccc(OC)c(OC)c2)cc1	1.8	-84.5	.	6.3	0.863	0.9
COC(=O)CCN(C)CCC(=O)OC	1	-4.1	0.0578	-8.4	0.211	1.1
O=C(OCn1cncn1)c1ccc(Cl)cc1Cl	0.6	38.0	-0.0348	49.5	-1.18	0.5
CCOc1ccc(C)cc1S(=O)(=O)NC1CCCCC1	0.9	13.8	1.44	21.2	0.00697	0.8
CC1(C)Cc2[nH]c(=S)c(C#N)cc2CO1	0.9	12.1	.	4.6	0.0218	1
O=C(CCn1cccc1)Nc1cc(F)ccc1F	0.9	12.2	0.0272	35.4	0.936	0.6
COc1cccc(Sc2ccccc2CN(C)C)c1	0.9	14.1	.	71.8*	0.000674	0.3
C/C(=N\NS(C)(=O)=O)c1ccc(C)cc1	0.7	28.4	.	49.6	0.146	0.5
O=C(Nc1ccc(NC(=O)C2CC2)nc1)c1ccccn1	1.2	-15.7	-3.83	13.1	0.627	0.9
COc1cc(CNCC(C)C)cc(Br)c1OCC(=O)Nc1ccccc1	.	.	.	.	1.3	.
COc1ccc(/C=C/C(=O)c2ccccc2)cc1COc1ccccc1F	0.3	74.5*	.	40.8	-0.516	0.6
